Results: PubChem BioAssay (NCATS)
Results filed as inconclusive are left out. Calls of active or inactive are those of the source. Unless noted, the call rests on the fitted dose curve; in most records, active means well fitted curve in the direction sought with a large enough effect; inconclusive means small, poorly fitted or top-dose-only effect, or another doubt; inactive means no such curve, though single readings can be large; an effect the other way counts as inactive or inconclusive.

Assays:
[1] = target: Bile acid receptor (Homo sapiens) (UniProt Q96RI1); test: qHTS assay for small molecule antagonists of farnesoid X receptor signaling (AID 588526; calls by dose curve; further: on the % scale 0 is the no-effect control and ±100 the full control effect)
Outline: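 Concentration-response titrations were fitted to the Hill equation for half-maximal inhibition and maximal response, with data normalised to 50 uM chenodeoxycholic acid and DMSO control wells. Cells: FXR-UAS-bla HEK293T, dialyzed FBS.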

[2] = target: Peroxisome proliferator-activated receptor delta (Homo sapiens) (UniProt Q03181); test: qHTS assay for small molecule agonists of peroxisome proliferator-activated receptor delta signaling (AID 588534; calls by dose curve;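 further: 0% = DMSO basal wells and 100% = positive control agonist at 10 µM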)
Outline: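 Cells carrying a PPAR-delta beta-lactamase reporter were treated with compounds for 18 h at 37 °C in agonist mode. CCF4 fluorescence was read after 2 h; EC50 and efficacy from Hill fits.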

[3] = qHTS assay for small molecule antagonists of peroxisome proliferator-activated receptor delta signaling (AID 588535; active means well fitted inhibition curve with a large enough effect in the signal ratio, with a control signal flat, not every such curve was filed as active; the % refers to the signal ratio;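 on max response: cells co-treated with a PPAR-delta agonist as stimulator during compound exposure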); conditions: HEK293T PPARd-UAS-bla, beta-lactamase FRET ratio, 18 h; 460 nm channel
Outline: (§1)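 Reporter: UAS-bla under PPAR-delta response element, HEK293T host. Medium: 2% charcoal/dextran FBS. Dosing: titration, 18 hrs, 37 C. Detection: CCF4, 2 hrs RT, 405 ex/460 and 530 em.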

[4] = target: Peroxisome proliferator-activated receptor delta (Homo sapiens) (UniProt Q03181); test: as above
Outline: as §1

[5] = target: Vitamin D3 receptor (Homo sapiens) (UniProt P11473); test: qHTS assay for small molecule antagonists of vitamin D receptor signaling (AID 588541; calls by dose curve;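 further: receptor activated by calcitriol during compound treatment; series mostly up to about 77 µM; on the % scale 0 is the no-effect control and ±100 the full control effect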)
Outline: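 VDR-UAS-bla HEK293T cells (2000/well, 2% charcoal-stripped FBS) were treated with titrated compounds plus 1-alpha,25-dihydroxyvitamin D3 (50 nM or 3 nM final) for 16 h at 37 C. CCF4 beta-lactamase fluorescence was read; Hill fits gave IC50.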

[6] = target: Retinoic acid receptor RXR-alpha (Homo sapiens) (UniProt P19793); test: qHTS assay for small molecule agonists of retinoid X receptor alpha signaling (AID 588544; calls by dose curve;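 further: 0% = DMSO basal wells and 100% = reference agonist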)
[7] = target: Thyroid hormone receptor beta (Homo sapiens) (UniProt P10828); test: qHTS assay for small molecule agonists of thyroid hormone receptor beta signaling (AID 588545; calls by dose curve;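 further: 0% = DMSO only and 100% = 10 nM T3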)
Outline: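 TR-UAS-bla GripTite HEK 293 cells (2500/well, medium with 2% charcoal/dextran FBS) were treated in agonist mode for 18 h at 37 C, titrated. Beta-lactamase was read by CCF4 ratio after 2 h; normalized to 10 nM T3 (100%) and DMSO, Hill-fitted for EC50 and efficacy.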

[8] = qHTS assay for small molecule antagonists of retinoid X receptor alpha signaling (AID 588546; active means well fitted inhibition curve with a large enough effect in the signal ratio, with a control signal flat, not every such curve was filed as active; the % refers to the signal ratio; further: potency means the concentration at half of the fitted maximal effect;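 on max response: cells stimulated with 9-cis-retinoic acid as agonist; on the % scale 0 is the no-effect control and ±100 the full control effect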); conditions: HEK293T RXRa-UAS-bla, beta-lactamase ratio, antagonist mode; measured here: W530 green channel, cytotoxicity proxy
Outline: (§2)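 Beta-lactamase reporter inhibition, read as CCF4 fluorescence ratio (ex 405, em 460/530 nm) after 2 h at RT. HEK293T UAS-bla cells, 2500/well, were stimulated with 9-cis-RA at 500 or 100 nM final alongside test compound for 18 h at 37 C.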

[9] = target: Retinoic acid receptor RXR-alpha (Homo sapiens) (UniProt P19793); test: as above; conditions: HEK293T RXRa-UAS-bla, beta-lactamase ratio, antagonist mode
Outline: as §2

[10] = qHTS assay for small molecule activators of the p53 signaling pathway (AID 651743; active means well fitted activation curve with a large enough effect in the signal ratio, not every such curve was filed as active; the % refers to the signal ratio; further: series mostly up to about 92 µM; % of control where 0% means no effect); conditions: HCT-116 p53RE-bla, beta-lactamase FRET ratio, 16 h; activation: stronger effect = higher value
Outline: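 Cell-based beta-lactamase reporter (p53 response elements, HCT-116 background). After a 5-hour preincubation, cells received compound for 16 hours at 37 C; substrate development ran 2 hours at room temperature.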

[11] = qHTS assay for environmental chemicals that activate the Aryl hydrocarbon Receptor (AhR) signaling pathway (AID 651777); conditions: 1A2-DRE human hepatoma cells, luciferase, 24 h; activation: stronger effect = higher value; further: % of control where 0% means no effect; nearly all actives have a fitted effect of over 15% in size
Outline: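 Measured luciferase activity, read 30 min after One-Glo addition at room temperature, from human hepatoma cells bearing a dioxin response element–CYP1A2 promoter reporter and exposed to compound for 24 hr at 37 C.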

[12] = target: Peroxisome proliferator-activated receptor alpha (Homo sapiens) (UniProt Q07869); test: qHTS assay for small molecule agonists of the peroxisome proliferator-activated receptor alpha (PPARalpha) signaling pathway (AID 651778); conditions: PathHunter PPARalpha complementation, chemiluminescence, 6 h; max response: stronger effect = higher value; further: % of control where 0% means no effect
Outline: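 Cells plated at 2,000/well and held overnight at 37 C, 5% CO2, then compound added by pin tool for 6 hr; after PathHunter detection reagent and 60 min at room temperature, chemiluminescence from enzyme complementation was read.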

[13] = qHTS assay for small molecule agonists of the antioxidant response element (ARE) signaling pathway measured by Nrf2-dependant transcriptional activity (AID 720636; active means well fitted curve in the direction sought with a large enough effect in the repeat runs; an effect the other way counts as inactive or inconclusive; further: potency means the concentration at half of the fitted maximal effect;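 on activation: HepG2 cells with an ARE-driven luciferase reporter; % of control where 0% means no effect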)
Outline: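 In HepG2 cells engineered with an Nrf2-responsive luciferase gene, ARE induction was quantified as luminescence after 16 hr compound treatment at 37 C.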

[14] = qHTS assay for cell viability of HEK293 cells (AID 743288); conditions: ATP luminescence (CellTiter-Glo), 18 h; max response: stronger effect = lower value; further: nearly all actives have a fitted effect of over 50% in size; further: potency means the concentration at half of the fitted maximal effect
Outline: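 Parental HEK293 cells were seeded at 2,000 cells/well, rested at least 5 h at 37 C, then exposed to compounds in DMSO for 18 h at 37 C. Viability was read as ATP-dependent luciferase luminescence after 30 min at room temperature.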

[15] = qHTS assay for cell viability of the p53RE-bla HCT-116 cell line (AID 743292); further: on the % scale 0 is the no-effect control and ±100 the full control effect; nearly all actives have a fitted effect of over 55% in size
Outline: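 Intracellular ATP of p53RE-bla HCT-116 cells measured by luciferase luminescence following 16 h compound incubation at 37 C; DMSO-only wells served as vehicle controls.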

[16] = target: Nuclear receptor subfamily 1 group I member 2 (Rattus norvegicus) (UniProt Q9R1A7); test: qHTS assay for small molecule activators of the rat pregnane X receptor (rPXR) signaling pathway (AID 651751; call rule not given here; further: 0% is about no effect); conditions: rPXR reporter cells, luciferase (One-Glo), 24 h
[17] = qHTS assay for small molecule activators of the nuclear factor-kappa B (NF-kB) signaling pathway (AID 651749; active means well fitted activation curve with a large enough effect in the signal ratio; the % refers to the signal ratio; further: series mostly up to about 77 µM; % of control where 0% means no effect); conditions: NF-kB-bla ME-180 cells, beta-lactamase FRET ratio, 16 h; activation: stronger effect = higher value
Outline: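 Screening used 2,000 ME-180 reporter cells per well exposed to pinned compound (23 nL) or DMSO; after 16 hr at 37C, beta-lactamase expression under NF-kB control was assessed through FRET.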

[18] = qHTS assay for small molecule agonists of the antioxidant response element (ARE) signaling pathway measured by Nrf2-dependant transcriptional activity - cell viability counter screen (AID 720653; active means well fitted curve in the direction sought with a large enough effect in the repeat runs; an effect the other way counts as inactive or inconclusive; further: on the % scale 0 is the no-effect control and ±100 the full control effect); conditions: ARE-bla HepG2 viability, CellTiter-Glo ATP luminescence, 16 h; max response: stronger effect = lower value
Outline: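 ARE-bla HepG2 cells (2,000/well) rested 5 hrs at 37C/5% CO2, then exposed to compounds in DMSO for 16 hrs. Viability was read in the same wells as intracellular ATP by luminescence, 30 min at room temperature after reagent addition.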

[19] = target: Vitamin D3 receptor (Homo sapiens) (UniProt P11473); test: qHTS assay for small molecule agonists of vitamin D receptor signaling (AID 588543; calls by dose curve;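 further: 0% = DMSO basal and 100% = reference agonist control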)
Outline: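 GeneBLAzer VDR-UAS-bla HEK293T cells in 2% charcoal-stripped FBS medium were dosed with compound titrations for 16 h at 37 °C; CCF4 β-lactamase readout (405 nm ex, 460/530 nm em). EC50 and efficacy from Hill fits, normalized to 50 nM calcitriol (100%) and DMSO (0%).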

[20] = target: Bile acid receptor (Homo sapiens) (UniProt Q96RI1); test: qHTS assay for small molecule agonists of farnesoid X receptor signaling (AID 588527; calls by dose curve;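 further: series mostly up to about 77 µM; 0% = vehicle basal and 100% = reference agonist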); conditions: HEK293T FXR-UAS-bla, beta-lactamase ratio, 16 h; activation: stronger effect = higher value
Outline: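 FXR-UAS-bla HEK293T, 10% dialyzed FBS; cpds up to 92 uM titration, 16 h 37 C; CCF4 dye 2 h RT; fluorescence. Normalized to chenodeoxycholic acid 100 uM (100%) and DMSO (0%); Hill fit gives EC50, efficacy.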

Vitamin D3 receptor (Homo sapiens), sequence (P11473 whole entry, looked up): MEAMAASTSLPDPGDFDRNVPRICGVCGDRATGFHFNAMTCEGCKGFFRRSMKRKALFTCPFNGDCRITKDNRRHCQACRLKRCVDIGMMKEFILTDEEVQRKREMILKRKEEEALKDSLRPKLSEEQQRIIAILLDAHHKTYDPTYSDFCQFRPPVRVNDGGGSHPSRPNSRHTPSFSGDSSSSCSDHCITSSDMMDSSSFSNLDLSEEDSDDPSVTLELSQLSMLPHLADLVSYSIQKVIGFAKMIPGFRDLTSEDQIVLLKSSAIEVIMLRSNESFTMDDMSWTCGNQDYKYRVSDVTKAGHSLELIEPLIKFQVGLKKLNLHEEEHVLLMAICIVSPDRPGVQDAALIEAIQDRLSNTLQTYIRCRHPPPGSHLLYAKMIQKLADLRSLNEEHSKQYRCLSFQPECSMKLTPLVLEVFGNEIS
Peroxisome proliferator-activated receptor alpha (Homo sapiens), sequence (Q07869 whole entry, looked up): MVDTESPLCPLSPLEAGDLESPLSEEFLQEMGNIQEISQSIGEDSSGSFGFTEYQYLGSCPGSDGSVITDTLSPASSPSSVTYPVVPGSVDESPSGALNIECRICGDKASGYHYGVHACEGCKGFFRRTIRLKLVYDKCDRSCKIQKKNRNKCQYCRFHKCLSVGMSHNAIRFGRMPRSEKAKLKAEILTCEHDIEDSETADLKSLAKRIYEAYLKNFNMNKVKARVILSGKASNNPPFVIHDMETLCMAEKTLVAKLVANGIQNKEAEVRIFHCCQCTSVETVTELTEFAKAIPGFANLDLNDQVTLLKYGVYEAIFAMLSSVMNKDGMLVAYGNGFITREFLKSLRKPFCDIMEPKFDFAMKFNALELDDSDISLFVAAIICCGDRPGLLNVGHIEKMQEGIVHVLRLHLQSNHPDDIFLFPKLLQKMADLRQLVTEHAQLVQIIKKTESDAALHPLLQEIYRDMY
Nuclear receptor subfamily 1 group I member 2 (Rattus norvegicus), sequence (Q9R1A7 whole entry, looked up): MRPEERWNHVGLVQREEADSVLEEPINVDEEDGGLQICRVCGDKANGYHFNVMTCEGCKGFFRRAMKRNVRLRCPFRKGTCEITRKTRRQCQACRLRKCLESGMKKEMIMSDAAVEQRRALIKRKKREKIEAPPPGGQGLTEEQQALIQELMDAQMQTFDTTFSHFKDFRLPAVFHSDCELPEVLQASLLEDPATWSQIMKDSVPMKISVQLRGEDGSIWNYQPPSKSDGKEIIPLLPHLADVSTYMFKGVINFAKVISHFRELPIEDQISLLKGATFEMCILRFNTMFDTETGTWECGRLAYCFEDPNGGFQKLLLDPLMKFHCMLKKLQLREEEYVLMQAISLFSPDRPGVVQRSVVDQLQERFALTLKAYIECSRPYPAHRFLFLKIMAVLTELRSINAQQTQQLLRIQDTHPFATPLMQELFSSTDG
Thyroid hormone receptor beta (Homo sapiens), sequence (P10828 whole entry, looked up): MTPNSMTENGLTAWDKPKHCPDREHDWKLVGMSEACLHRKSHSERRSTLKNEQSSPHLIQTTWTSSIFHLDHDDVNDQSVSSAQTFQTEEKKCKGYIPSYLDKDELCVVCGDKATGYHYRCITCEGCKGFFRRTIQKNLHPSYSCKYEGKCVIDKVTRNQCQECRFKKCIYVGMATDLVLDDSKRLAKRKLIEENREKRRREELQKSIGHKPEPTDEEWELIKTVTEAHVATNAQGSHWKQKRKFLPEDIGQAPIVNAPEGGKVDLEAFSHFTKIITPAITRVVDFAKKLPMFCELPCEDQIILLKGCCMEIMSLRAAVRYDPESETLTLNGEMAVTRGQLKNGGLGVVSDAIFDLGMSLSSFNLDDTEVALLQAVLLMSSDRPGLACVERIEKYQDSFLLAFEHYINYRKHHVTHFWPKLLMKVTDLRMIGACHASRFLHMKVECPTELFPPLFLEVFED
Peroxisome proliferator-activated receptor delta (Homo sapiens), sequence (Q03181 whole entry, looked up): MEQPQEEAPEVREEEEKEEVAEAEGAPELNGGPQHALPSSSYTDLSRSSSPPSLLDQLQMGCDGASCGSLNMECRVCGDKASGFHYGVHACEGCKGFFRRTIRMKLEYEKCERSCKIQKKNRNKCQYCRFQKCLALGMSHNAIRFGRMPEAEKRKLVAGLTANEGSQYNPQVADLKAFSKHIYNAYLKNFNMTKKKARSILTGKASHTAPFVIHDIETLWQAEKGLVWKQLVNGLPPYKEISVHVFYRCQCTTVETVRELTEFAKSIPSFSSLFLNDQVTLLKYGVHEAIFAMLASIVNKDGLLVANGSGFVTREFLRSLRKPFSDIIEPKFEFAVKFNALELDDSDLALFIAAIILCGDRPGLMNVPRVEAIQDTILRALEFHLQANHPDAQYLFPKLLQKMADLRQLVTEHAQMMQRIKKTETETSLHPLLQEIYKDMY
Retinoic acid receptor RXR-alpha (Homo sapiens), sequence (P19793 whole entry, looked up): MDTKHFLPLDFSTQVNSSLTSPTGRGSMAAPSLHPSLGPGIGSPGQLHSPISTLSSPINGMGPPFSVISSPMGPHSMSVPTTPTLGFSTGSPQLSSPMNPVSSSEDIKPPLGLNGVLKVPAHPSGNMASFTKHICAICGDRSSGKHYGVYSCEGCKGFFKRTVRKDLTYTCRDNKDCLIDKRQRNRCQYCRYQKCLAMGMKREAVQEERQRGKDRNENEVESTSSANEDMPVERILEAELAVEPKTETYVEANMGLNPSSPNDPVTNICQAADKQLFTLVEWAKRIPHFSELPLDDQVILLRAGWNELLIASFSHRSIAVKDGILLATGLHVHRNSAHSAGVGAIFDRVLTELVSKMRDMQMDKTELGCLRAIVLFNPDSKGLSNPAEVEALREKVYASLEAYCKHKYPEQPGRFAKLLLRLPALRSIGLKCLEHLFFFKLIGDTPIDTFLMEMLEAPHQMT
Bile acid receptor (Homo sapiens), sequence (Q96RI1 whole entry, looked up): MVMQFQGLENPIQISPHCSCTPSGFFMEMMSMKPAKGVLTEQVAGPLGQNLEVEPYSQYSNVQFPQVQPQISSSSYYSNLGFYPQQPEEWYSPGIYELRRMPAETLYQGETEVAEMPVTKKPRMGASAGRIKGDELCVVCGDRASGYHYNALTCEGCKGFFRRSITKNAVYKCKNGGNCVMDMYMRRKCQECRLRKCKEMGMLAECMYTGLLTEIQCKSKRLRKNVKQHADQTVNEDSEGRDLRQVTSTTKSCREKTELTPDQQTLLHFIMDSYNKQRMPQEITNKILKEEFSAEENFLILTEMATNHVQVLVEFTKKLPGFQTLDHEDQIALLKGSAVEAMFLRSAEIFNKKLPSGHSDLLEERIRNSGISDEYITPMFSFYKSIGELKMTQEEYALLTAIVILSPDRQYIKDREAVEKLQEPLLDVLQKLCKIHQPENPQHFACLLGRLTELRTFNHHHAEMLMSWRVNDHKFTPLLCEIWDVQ

N#CCNC(=O)c1cnccc1C(F)(F)F
-6.46%: max response [8]
-20.3%: max response [3]
inactive: Potency [1] | outcome [2] | Potency [4] | Potency [5] | Potency [6] | Potency [7] | max response [9] -7.71% | activation [10] -2.69% | activation [11] 1.26% | max response [12] -0.401% | Potency [13] | max response [14] -6.61% | Potency [15] | max response [16] 3.48%

COC(C)(C)CCC[C@H](C)C/C=C/C(C)=C/C(=O)OC(C)C
inactive: Potency [6] | Potency [7] | max response [9] 6.26% | activation [10] -4.16% | activation [17] 0.706% | activation [11] -0.0877% | max response [12] 0.0369% | Potency [13] | max response [18] -6.46% | max response [14] -5.99% | Potency [15]
-16.5%: max response [8]

CCNS(=O)(=O)C(F)(F)C(F)(F)C(F)(F)C(F)(F)C(F)(F)C(F)(F)C(F)(F)C(F)(F)F
inactive: Potency [1] | outcome [2] | Potency [4] | Potency [5] | outcome [19] | Potency [6] | Potency [7] | max response [9] 6.49% | activation [11] 1.24% | max response [12] 5.8% | Potency [13] | max response [18] -7.97% | max response [14] -20.2% | Potency [15] | max response [16] 2.04%
-20.7%: max response [3]
-8.67%: max response [8]

O=C(NC(=O)c1c(F)cccc1F)Nc1cc(Cl)c(OC(F)(F)C(F)F)c(Cl)c1
-11.9%: max response [8]
inactive: outcome [2] | Potency [6] | Potency [7] | max response [9] 21.4% | activation [10] -1.27% | activation [11] 0.0082% | max response [12] -1.91% | Potency [13] | max response [18] -11.1% | max response [14] -28.3% | Potency [15] | max response [16] -0.359%

COP(=O)(OC)Oc1nc(Cl)c(Cl)cc1Cl
inactive: Potency [1] | activation [20] -2.92% | Potency [5] | outcome [19] | Potency [6] | Potency [7] | max response [9] 1.04% | activation [11] 1.43% | max response [12] -0.672% | Potency [13] | max response [18] -0.97% | max response [14] -6.19% | Potency [15] | max response [16] 0.764%
-0.949%: max response [8]

CC(C)=C[C@@H]1[C@@H](C(=O)OCN2C(=O)C3=C(CCCC3)C2=O)C1(C)C
inactive: Potency [5] | Potency [7] | max response [9] 18% | activation [10] 11.9% | activation [11] -1.3% | max response [12] -0.573% | Potency [13] | max response [18] -22.2% | max response [14] -11.5% | Potency [15] | max response [16] 4.94%
-15.3%: max response [8]

C=CC(=O)OCC(CC)(COC(=O)C=C)COC(=O)C=C
inactive: outcome [2] | outcome [19] | activation [17] 0.162% | max response [12] -1.24% | max response [18] -3.3% | Potency [15] | max response [16] -14.4%
23.9%: max response [8]
active: Potency [9] 44.7 µM | Potency [13] 61.1 µM | Potency [14] 50.1 µM
